Consider 30 compounds from the supplement of paper PMC13380429.

Test [1] has as its system Vero E6 infected with SARS-CoV-2. The test is described as follows: morphology score (similarity to uninfected cells); higher = more like uninfected cells. The settings on record: 24 h.
The test system is the same in test [2]. Put plainly: SARS-CoV-2 infection rate relative to infected DMSO; higher = more infection, active = 60 or less. The settings on record: 24 h.

Where a name gives a salt, the structure may show the parent alone.

In test [1], `O=C(Nc1ccc(-c2ccncc2)cc1)N[C@H](CO)c1ccccc1` (0.833333 µM) yielded a morphology score of 0.489. Besides, in test [2], the SARS-CoV-2 infection rate is 94% (inactive).
The corresponding values for `CNC(=O)[C@H](Cc1c[nH]c2ccccc12)NC(=O)[C@@H](CC(=O)NO)CC(C)C` [ilomastat] (10 µM) are -0.0294 and 114% (inactive).
Regarding `CCOC(=O)C1=C(COCCN)NC(C)=C(C(=O)OC)C1c1ccccc1Cl` (stereo not given) [amlodipine] (10 µM), the morphology score in test [1] amounted to 0.697. Also, the SARS-CoV-2 infection rate in test [2] was 47% (active).
The corresponding values for `OC1(c2ccc(Cl)c(C(F)(F)F)c2)CCN(CCCC(c2ccc(F)cc2)c2ccc(F)cc2)CC1` [penfluridol] (0.833333 µM) are 0.173 and 79% (inactive).
In test [1], `NC12CC3CC(CC(C3)C1)C2` [amantadine] (10 µM) had a morphology score of -0.265. Moreover, in test [2], the SARS-CoV-2 infection rate was 110% (inactive).
The corresponding values for `O=C(NC1CCC1)c1ccc(C#Cc2cccc(F)c2)nc1` (10 µM) are 0.0178 and 99% (inactive).
On to `Cc1ccc(-c2ccc(C)cn2)nc1` [abametapir] (10 µM), for which the morphology score in test [1] turned out to be 0.0247. For the same compound, in test [2], the SARS-CoV-2 infection rate is 106% (inactive).
For `O=C(O)c1ccc(N2C(=O)/C(=C/c3ccc(-c4ccc([N+](=O)[O-])cc4)o3)C=C2c2ccccc2)cc1` (10 µM) the same measures were 0.184 and 93% (inactive).
On to `C=C[C@@](C)(/C=C/c1ccc(O)cc1)CCC=C(C)C` [bakuchiol] (10 µM), for which the morphology score in test [1] was -0.328. In test [2], the SARS-CoV-2 infection rate is 114% (inactive).
The corresponding values for `Cc1ccc(NC(=O)C(C)C)cc1C1CCN(Cc2ccc(Oc3ccc(F)c(F)c3)cc2)CC1` (0.833333 µM) are 0.375 and 90.5% (inactive).
For `CCc1nn(CCCN2CCN(c3cccc(Cl)c3)CC2)c(=O)n1CCOc1ccccc1` [nefazodone] (10 µM) the same measures were 0.0652 and 106% (inactive).
In test [1], `CC[C@H](CC#N)OC(=O)N[C@@H](C)c1cccc(NC(=O)Nc2ccc(-c3cnco3)c(OC)c2)c1` (10 µM) displayed a morphology score of -0.000547. Also, the SARS-CoV-2 infection rate in test [2] is 97% (inactive).
With `C[C@H]1[C@H](C)CC[C@]2(C(=O)O)CC[C@]3(C)C(=CC[C@@H]4[C@@]5(C)C[C@@H](O)[C@H](O)C(C)(C)[C@@H]5CC[C@]43C)[C@H]12` [corosolic-acid] (10 µM), the morphology score in test [1] is -0.302. The SARS-CoV-2 infection rate in test [2] was 116% (inactive).
For `O=C(c1ccccc1)C(O)c1ccccc1` (stereo not given) [benzoin] (10 µM) the same measures were -0.114 and 101% (inactive).
For `Cc1c(C(=O)NN2CCOCC2)nn(-c2ccc(Cl)cc2Cl)c1-c1ccc(I)cc1` (10 µM) the same measures were 0.11 and 87.5% (inactive).
As for `CCCCCCNC(=O)n1cc(F)c(=O)[nH]c1=O` [Carmofur] (0.833333 µM), the morphology score in test [1] stood at 0.222. In addition, the SARS-CoV-2 infection rate in test [2] was 106% (inactive).
For the compound `C[C@H](N/C(=N/C#N)Nc1cccc2ncccc12)c1ccccc1` (10 µM), the morphology score in test [1] stood at 0.0952. Also, the SARS-CoV-2 infection rate in test [2] was 98.5% (inactive).
For `CNC(=O)[C@H]1O[C@@H](n2cnc3c(NCc4cccc(I)c4)nc(Cl)nc32)[C@H](O)[C@@H]1O` (10 µM) the same measures were -0.0292 and 107% (inactive).
Compound `CCN(CC)C(=S)SSC(=S)N(CC)CC` [disulfiram] (10 µM) gave a morphology score in test [1] of 0.548. In test [2], the SARS-CoV-2 infection rate was 23% (active).
For `C[C@@H]1NC(=O)[C@@H]2CCCN2C(=O)[C@H](CC(N)=O)NC(=O)[C@@H]2CSSC[C@H](N)C(=O)N[C@H]3CSSC[C@H](NC1=O)C(=O)N[C@@H]([C@@H](C)O)C(=O)NCC(=O)N[C@H](C(=O)N[C@@H](Cc1ccc(O)cc1)C(=O)O)CSSC[C@H](NC(=O)[C@H](Cc1ccc(O)cc1)NC(=O)[C@H](CCC(=O)O)NC3=O)C(=O)N2` [linaclotide] (10 µM) the same measures were 0.0259 and 106% (inactive).
The corresponding values for `COc1ccc(C(=O)CC2(O)C(=O)Nc3c(Cl)ccc(Cl)c32)cc1` (stereo not given) (0.833333 µM) are 0.00554 and 95% (inactive).
As for `Cn1cnc2c1c(=O)[nH]c(=O)n2C` [theobromine] (10 µM), in test [1], the morphology score stood at 0.00515. Also, the SARS-CoV-2 infection rate in test [2] was 108% (inactive).
For `CN(C)CC/C=C1/c2ccccc2COc2ccc(CC(=O)O)cc21` [Olopatadine hydrochloride (Opatanol)] (10 µM) the same measures were 0.105 and 111% (inactive).
For `COc1cc2c(NC3CCN(C(C)C)CC3)nc(N3CCC(F)(F)CC3)nc2cc1OCCCN1CCCC1` (10 µM) the same measures were 0.243 and 25.5% (active).
`N=C(N)NCCSSCCNC(=N)N` [guanidinoethyldisulfide-bicarbonate] (10 µM) gave a morphology score in test [1] of 0.0245. Moreover, the SARS-CoV-2 infection rate in test [2] was 107% (inactive).
Compound `CN1CC(O)C2=C/C(=N/NC(N)=O)C(=O)C=C21` (stereo not given) [carbazochrome] (10 µM) returned a morphology score in test [1] of 0.0013. The SARS-CoV-2 infection rate in test [2] was 113% (inactive).
For `NCCCS(=O)(=O)O` [tramiprosate] (10 µM) the same measures were 0.072 and 104% (inactive).
For `CCn1cc(C(=O)O)c(=O)c2cc(F)c(N3CCN(C)CC3)cc21` [pefloxacin] (10 µM) the same measures were 0.158 and 91.5% (inactive).
The corresponding values for `C/C=C(/C(=C/C)c1ccc(O)cc1)c1ccc(O)cc1` [dienestrol] (10 µM) are -0.0419 and 96% (inactive).
Regarding `Cc1nc2c(c(=O)[nH]1)CSCC2` (10 µM), the morphology score in test [1] was 0.0297. Besides, the SARS-CoV-2 infection rate in test [2] is 114% (inactive).
